Source: PubChem BioAssay (NCATS)
Results filed as inconclusive are left out. Entries that show only a call come without a potency. Activity calls are given as the source filed them. Calls follow the shape of the dose curve; as a rule, active = well fitted cell-killing curve with a large enough effect; inconclusive = small, poorly fitted or top-dose-only effect, or effect the other way; inactive = flat fitted curve, though single readings scatter.

Experiment: MultiTox-Fluor Cytotoxicity Assay - LYMP1-001 - Dead Cells (AID 946);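 also: cells exposed to compound for 16 h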
Conditions: LYMP1-001 lymphoblastoid cells, dead-cell protease fluorescence; series mostly up to 92.2 µM
Source text: NIH Chemical Genomics Center [NCGC]
NIH Molecular Libraries Screening Centers Network [MLSCN]
National Institutes of Environmental Health Sciences [NIEHS]
National Toxicology Program [NTP]
We have developed a 1536-well cell-based assay for quantitative high throughput screening (qHTS) against a number of cell lines to determine in vitro cytotoxicity of small molecules. This particular assay uses a human lymphoblastoid cell line (LYMP1-001) purchased from Coriell Institute for Medical Research.
NCGC Assay Protocol Summary:
The MultiTox-Fluor Cytotoxicity Assay (Promega) is a homogeneous method to simultaneously measure the relative number of live and dead cells in culture by detecting changes in cell membrane integrity. There are two fluorogenic peptide substrates in the assay reagent. Viable cells are determined when the cell-permeant substrate (GF-AFC) enters the cell and is cleaved by protease from live cells resulting in liberated fluorophore. This live-cell protease activity restricted to viable cells is proportional to cell number. The dead cells are determined by using fluorogenic cell-impermeant peptide substrate (bis-AAF-R110) which cleaved by dead cell proteases leaking from damaged cell membrane.
Using the MultiTox-Fluor Cytotoxicity Assay, the relative number of dead cells was measured in the lymphoblastoid cell line with complete culture medium following compound treatment for 16 hours. The assay was performed in opaque black Kalypsys 1536-well plates. In the screen, tetraoctylammonium bromide was used as positive control. Library compounds were measured for their ability to cause acute toxicity in the cell line, as reflected by an increase in dead cell protease activity, in a concentration-dependent manner. Data were normalized to the controls for basal activity (DMSO only) and 100% stimulation (15 uM tetraoctylammonium bromide). AC50 values were determined from concentration-response data modeled with the standard Hill equation.
qHTS protocol for MultiTox-Fluor Cytotoxicity assay
[Step] [Parameter] [Value] [Description]
1. Reagent; 5 uL; 2500 lymphoblastoid cells/well
2. Time; 5 hr; 37 C incubation
4. Controls; 23 nL; Tetraoctylammonium bromide 6.4pM to 92 uM
5. Time; 16 hr; 37 C incubation
6. Reagent; 5 uL; MuliTox-Fluor Assay reagent
7. Time; 60 min; Room Temperature
8. Detection; dead-cell fluorescence (Ex/Em=485/520); EnVision plate reader
Keywords: cytotoxicity, lymphoblastoid cell line, fluorescence, NTPHTS, NTPHTS_NCGC, NIEHS, EPA, DSSTox, MLSMR, MLSCN, NIH Roadmap, qHTS, NCGC
Potency is read from the fitted curve at half-maximal effect.

SMILES	Potency
O=C(O)C1C(C(=O)O)C2(Cl)C(Cl)=C(Cl)C1(Cl)C2(Cl)Cl (configuration not stated)	inactive
Oc1c(Br)c(Br)c(Br)c(Br)c1Br	inactive
COP(=O)(OC)O/C(=C\Cl)c1cc(Cl)c(Cl)cc1Cl	inactive
CCCCCCCCn1sccc1=O	12.6 µM (active)
CC/C(=C(\c1ccccc1)c1ccc(OCCN(C)C)cc1)c1ccc(O)cc1	50.1 µM (active)
O=C1C2(Cl)C3(Cl)C4(Cl)C(Cl)(Cl)C5(Cl)C3(Cl)C1(Cl)C5(Cl)C24Cl (configuration not stated)	31.6 µM (active)
c1ccc2cc3c(cc2c1)-c1cccc2cccc-3c12	inactive
C#CCO	inactive
N#CSCSC#N	25.1 µM (active)
FC(F)(F)c1ccc(Cl)cc1	inactive
N#CC(Cl)Cl	inactive
C=CC(=O)OCC(CO)(COC(=O)C=C)COC(=O)C=C	7.94 µM (active)
O=[N+]([O-])C(Br)Br	inactive
C(=NC1CCCCC1)=NC1CCCCC1	inactive
O=C(CCl)c1ccccc1	50.1 µM (active)
Nc1ccccc1C(=O)OCCc1ccccc1	inactive
[Cd+2].[Cl-].[Cl-]	inactive
OC(c1ccc(Cl)cc1)(c1ccc(Cl)cc1)C(Cl)(Cl)Cl	inactive
ClC1=C(Cl)C2(Cl)C3C(Cl)C(Cl)CC3C1(Cl)C2(Cl)Cl (configuration not stated)	inactive
O=Nc1ccc(Nc2ccccc2)cc1	5.01 µM (active)
CC(=O)[O-].CC(=O)[O-].O.O.[Cd+2]	inactive
O=[N+]([O-])c1cc(C(F)(F)F)cc([N+](=O)[O-])c1Cl	inactive
